What all share (details): mRNA level, 48 h; actives raise or lower the signal
Read-out in test [1]: Glutamate-cysteine ligase catalytic (GCLC), GCLC (gene 2729)
Nature of the test: LTEA_HepaRG_GCLC: Life Technologies and Expression Analysis (LTEA) Assay for Glutamate-cysteine ligase catalytic (GCLC) using HepaRG (AID 2283498). In a few lines:
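Read-out is GCLC transcript level by Fluidigm-based TaqMan qRT-PCR, normalized to three housekeeping genes and fitted in both directions relative to 0.5% DMSO. Human HepaRG cells received chemicals for 48 h, up to 100 uM.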

Read-out in test [2]: growth arrest and DNA damage 45 (GADD45G), GADD45G (gene 10912)
Nature of the test: LTEA_HepaRG_GADD45G: Life Technologies and Expression Analysis (LTEA) Assay for growth arrest and DNA damage 45 (GADD45G) using HepaRG (AID 2283499). An outline of the steps: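 GADD45G transcript level by qRT-PCR (housekeeping-normalized: ACTB, GAPDH, POLR2A) after 48 h chemical treatment of a single HepaRG lot in serum-free induction medium; eight-point half-log series up to 100 uM in 0.5% DMSO, duplicates, up- or down-regulation scored.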

Read-out in test [3]: Glutamate-cysteine ligase regulatory (GCLM), GCLM (gene 2730)
The test can be described thus: LTEA_HepaRG_GCLM: Life Technologies and Expression Analysis (LTEA) Assay for Glutamate-cysteine ligase regulatory (GCLM) using HepaRG (AID 2283500). An outline of the steps:
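Differentiated HepaRG cells exposed 48 h in serum-free induction medium to eight half-log concentrations up to 100 uM (0.5% DMSO). GCLM mRNA by TaqMan qRT-PCR, normalized to ACTB, GAPDH and POLR2A; bidirectional fit versus DMSO.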

Read-out in test [4]: Glutathione S-transferase M3 (GSTM3), GSTM3 (gene 2947)
The test can be described thus: LTEA_HepaRG_GSTM3: Life Technologies and Expression Analysis (LTEA) Assay for Glutathione S-transferase M3 (GSTM3) using HepaRG (AID 2283501). In a few lines: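 GSTM3 transcript levels came from Fluidigm TaqMan qRT-PCR normalized to three housekeeping genes, fitted in both directions against DMSO. HepaRG cultures received chemicals for 48 h in serum-free induction medium (0.5% DMSO), 8 half-log concentrations up to 100 uM, duplicate.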

Read-out in test [5]: Heat shock 70 kDa protein 1 (HSPA1A), gene 3303
Nature of the test: LTEA_HepaRG_HSPA1A: Life Technologies and Expression Analysis (LTEA) Assay for Heat shock 70 kDa protein 1 (HSPA1A) using HepaRG (AID 2283502). In a few lines: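 Human HepaRG cells in serum-free induction medium were exposed in duplicate for 48 h to 8 half-log concentrations, highest 100 uM, in 0.5% DMSO. HSPA1A mRNA read by TaqMan qRT-PCR, normalized to ACTB, GAPDH, POLR2A, fitted bidirectionally against DMSO.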

Read-out in test [6]: Hypoxia-inducible factor 1-alpha (Homo sapiens) (UniProt Q16665)
Nature of the test: LTEA_HepaRG_HIF1A: Life Technologies and Expression Analysis (LTEA) Assay for Hypoxia-inducible factor 1 (HIF1A) Trancription factor using HepaRG (AID 2283503). An outline of the steps:
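Differentiated HepaRG cells in serum-free induction medium exposed 48 h, in duplicate, to 8-point half-log series from 100 uM in 0.5% DMSO. HIF1A mRNA measured by TaqMan qRT-PCR, normalized to ACTB/GAPDH/POLR2A, fitted bidirectionally versus DMSO.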

Read-out in test [7]: 3-Hydroxy-3-Methylglutaryl-CoA Synthase 2 (HMGCS2), HMGCS2 (gene 3158)
Nature of the test: LTEA_HepaRG_HMGCS2: Life Technologies and Expression Analysis (LTEA) Assay for 3-Hydroxy-3-Methylglutaryl-CoA Synthase 2 (HMGCS2) using HepaRG (AID 2283504). An outline of the steps: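 Readout is HMGCS2 transcript by qRT-PCR, housekeeping-normalised (ACTB/GAPDH/POLR2A) and fitted bidirectionally against 0.5% DMSO. Differentiated HepaRG cells received chemicals 48 h, duplicate wells, eight half-log concentrations topping at 100 uM.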

Read-out in another test: HGF (gene 3082)
The test can be described thus: LTEA_HepaRG_HGF: Life Technologies and Expression Analysis (LTEA) Assay for Hepatocyte Growth Facto (HGF) using HepaRG (AID 2283505). In a few lines:
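HGF transcript was quantified by TaqMan qRT-PCR against three housekeeping genes after 48 h treatment of HepaRG cells. Exposure ran in duplicate over eight half-log steps topping at 100 uM in 0.5% DMSO vehicle.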

Read-out in test [8]: Insulin Like Growth Factor 1 (IGF1), IGF1 (gene 3479)
Nature of the test: LTEA_HepaRG_IGF1: Life Technologies and Expression Analysis (LTEA) Assay for Insulin Like Growth Factor 1 (IGF1) using HepaRG (AID 2283506). In a few lines: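 Differentiated HepaRG cells in serum-free induction medium, exposed 48 h in duplicate to 8 half-log concentrations up to 100 uM in 0.5% DMSO. IGF1 mRNA by Fluidigm qRT-PCR, normalised to ACTB, GAPDH and POLR2A.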

Read-out in test [9]: Intercellular Adhesion Molecule 1 (ICAM1), ICAM1 (gene 3383)
Nature of the test: LTEA_HepaRG_ICAM1: Life Technologies and Expression Analysis (LTEA) Assay for Intercellular Adhesion Molecule 1 (ICAM1) using HepaRG (AID 2283507). An outline of the steps:
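ICAM1 transcript levels measured by qRT-PCR, normalized to three housekeeping genes (ACTB, GAPDH, POLR2A), after 48 h chemical exposure of HepaRG cells. Duplicate eight-point half-log series from 100 uM in 0.5% DMSO; gain or loss fitted against vehicle.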

Read-out in test [10]: Insulin-like growth factor-binding protein 1 (IGFBP1), IGFBP1 (gene 3484)
The test can be described thus: LTEA_HepaRG_IGFBP1: Life Technologies and Expression Analysis (LTEA) Assay for Insulin-like growth factor-binding protein 1 (IGFBP1) using HepaRG (AID 2283508). An outline of the steps: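 Read-out is qRT-PCR transcript level normalized to three housekeeping genes, fitted in both directions against 0.5% DMSO. Differentiated HepaRG cells received eight half-log concentrations (top 100 uM) in duplicate for 48 h in serum-free induction medium.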

Read-out in test [11]: Interleukin 6 (IL6), IL6 (gene 3569)
The test can be described thus: LTEA_HepaRG_IL6: Life Technologies and Expression Analysis (LTEA) Assay for Interleukin 6 (IL6) using HepaRG (AID 2283509). An outline of the steps: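 HepaRG, ~100,000 cells/well, 48 h pre-culture; serum-free induction medium; cmpd 8-pt half-log from 100 uM, 0.5% DMSO, duplicate, 48 h. Lysis in RLT, TaqMan qRT-PCR; gain or loss vs DMSO.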

Read-out in test [12]: Interleukin 6 Receptor (IL6R), IL6R (gene 3570)
Nature of the test: LTEA_HepaRG_IL6R: Life Technologies and Expression Analysis (LTEA) Assay for Interleukin 6 Receptor (IL6R) using HepaRG (AID 2283510). An outline of the steps:
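Differentiated HepaRG cells, plated 48 h, then exposed in duplicate for 48 h in serum-free induction medium to 8 half-log concentrations (top 100 uM, 0.5% DMSO). IL6R mRNA measured by TaqMan qRT-PCR, normalized to ACTB/GAPDH/POLR2A; bidirectional fit vs DMSO.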

Read-out in test [13]: Potassium channel subfamily K member 1 (KCNK1), KCNK1 (gene 3775)
Nature of the test: LTEA_HepaRG_KCNK1: Life Technologies and Expression Analysis (LTEA) Assay for Potassium channel subfamily K member 1 (KCNK1) using HepaRG (AID 2283511). An outline of the steps:
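Gain or loss of KCNK1 mRNA is the read-out, quantified by qRT-PCR against three housekeeping genes after 48 h chemical treatment of human HepaRG liver cells. Concentrations ran from 100 uM downward in half-log steps, vehicle 0.5% DMSO.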

Read-out in test [14]: JUN Transcription Factor, JUN (gene 3725)
The test can be described thus: LTEA_HepaRG_JUN: Life Technologies and Expression Analysis (LTEA) Assay for JUN Transcription Factor using HepaRG (AID 2283513). In a few lines: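 HepaRG cells, 48 h post-plating, exposed 48 h in serum-free induction medium to 8-point half-log series (top 100 uM, 0.5% DMSO), duplicate; mRNA by qRT-PCR (TaqMan, Fluidigm), normalized to ACTB/GAPDH/POLR2A; bidirectional fit vs DMSO.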

Read-out in test [15]: Lipase C (LIPC), LIPC (gene 3990)
Nature of the test: LTEA_HepaRG_LIPC: Life Technologies and Expression Analysis (LTEA) Assay for Lipase C (LIPC) using HepaRG (AID 2283514). An outline of the steps: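 Read-out is LIPC transcript level by TaqMan qRT-PCR, normalized to three housekeeping genes, after 48 h chemical treatment of human HepaRG liver cells. Curves span eight concentrations topping at 100 uM; activity in either direction scored relative to 0.5% DMSO.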

Read-out in test [16]: Lipoprotein lipase (LPL), LPL (gene 4023)
The test can be described thus: LTEA_HepaRG_LPL: Life Technologies and Expression Analysis (LTEA) Assay for Lipoprotein lipase (LPL) using HepaRG (AID 2283515). In a few lines:
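Read-out is LPL transcript level by qRT-PCR, normalized to three housekeeping genes and fitted bidirectionally against the DMSO control. Human HepaRG cells received chemicals for 48 h at up to 100 uM.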

Read-out in test [17]: MicroRNA 122 (MIR122), gene 406906
Nature of the test: LTEA_HepaRG_MIR122: Life Technologies and Expression Analysis (LTEA) Assay for MicroRNA 122 (MIR122) using HepaRG (AID 2283516). Note: the transcript read is the microRNA miR-122. In a few lines: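 Differentiated human HepaRG cells in serum-free induction medium exposed 48 h to 8 half-log concentrations from 100 uM in 0.5% DMSO, duplicate. MIR122 quantified by Fluidigm TaqMan qRT-PCR, normalised to ACTB, GAPDH, POLR2A; fold change fitted bidirectionally versus DMSO.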

Read-out in test [18]: matrix metalloproteinase-10 (MMP10), MMP10 (gene 4319)
The test can be described thus: LTEA_HepaRG_MMP10: Life Technologies and Expression Analysis (LTEA) Assay for matrix metalloproteinase-10 (MMP10) using HepaRG (AID 2283517). In a few lines:
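Gain or loss of MMP10 mRNA is fitted relative to the 0.5% DMSO vehicle. The human hepatic line HepaRG receives a 48-hour serum-free exposure, in duplicate, with a maximum concentration of 100 uM.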

Read-out in test [19]: Keratin 19 (KRT19), KRT19 (gene 3880)
The test can be described thus: LTEA_HepaRG_KRT19: Life Technologies and Expression Analysis (LTEA) Assay for Keratin 19 (KRT19) using HepaRG (AID 2283512). An outline of the steps: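 KRT19 transcript measured by TaqMan qRT-PCR, referenced to three housekeeping genes, after HepaRG cells received test chemicals for 48 h. Eight half-log concentrations, top 100 uM, 0.5% DMSO vehicle; increases and decreases both fitted.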

In PubChem BioAssay (EPA / NIEHS) one finds outcome and AC50 data, which are given here for four compounds.

Active and inactive are the calls of the source. Rule for the calls: active = hit-call score of the fitted dose curve at least 0.9, where 1 is the maximum; inactive = score below 0.9.

One may read the AC50 as the concentration at which the activity in the assay is half-maximal.

Chain of Hypoxia-inducible factor 1-alpha (Homo sapiens) (Q16665 whole entry, looked up): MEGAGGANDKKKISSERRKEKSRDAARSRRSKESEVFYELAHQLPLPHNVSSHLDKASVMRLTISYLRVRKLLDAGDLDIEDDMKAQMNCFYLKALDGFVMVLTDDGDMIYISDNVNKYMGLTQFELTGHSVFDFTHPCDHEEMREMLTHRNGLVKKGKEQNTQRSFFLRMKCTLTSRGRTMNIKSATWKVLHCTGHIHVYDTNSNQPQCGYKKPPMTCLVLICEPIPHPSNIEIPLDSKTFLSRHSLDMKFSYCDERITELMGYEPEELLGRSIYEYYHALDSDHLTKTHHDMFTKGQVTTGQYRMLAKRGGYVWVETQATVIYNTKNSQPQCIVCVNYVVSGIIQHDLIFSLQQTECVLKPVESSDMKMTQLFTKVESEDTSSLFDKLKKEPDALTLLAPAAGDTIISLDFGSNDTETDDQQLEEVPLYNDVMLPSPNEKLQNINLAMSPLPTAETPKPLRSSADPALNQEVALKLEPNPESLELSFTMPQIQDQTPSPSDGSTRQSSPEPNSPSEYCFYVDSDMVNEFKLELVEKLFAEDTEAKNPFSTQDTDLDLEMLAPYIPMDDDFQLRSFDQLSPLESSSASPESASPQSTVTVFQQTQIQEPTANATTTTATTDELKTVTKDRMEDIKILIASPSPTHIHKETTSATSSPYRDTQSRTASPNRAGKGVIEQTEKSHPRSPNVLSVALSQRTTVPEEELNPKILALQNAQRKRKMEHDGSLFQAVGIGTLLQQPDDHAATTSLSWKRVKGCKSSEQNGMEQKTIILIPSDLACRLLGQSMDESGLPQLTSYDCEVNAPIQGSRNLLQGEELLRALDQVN

As to `O=S1(=O)CCCO1`, the result in test [1], in test [2], in test [3], in [4], in test [5] and in test [6] was inactive. The compound was called inactive (in test [7]; with HGF (gene 3082); in test [8]; in [9]; in [10]; in [11]). Also, the result in [12], in test [13], in test [14], in [15], in [16] and in [17] was inactive. Besides, the compound was called inactive in [18].
Take `CCCCCCOC(=O)CC(CC(=O)OCCCCCC)(OC(=O)CCC)C(=O)OCCCCCC`: the outcome in test [1], in test [2], in test [3], in test [4], in test [5] and in [6] was inactive. In addition, the result (in test [7]; in the test with HGF (gene 3082); in [8]; in test [9]; in test [10]; in test [11]) was inactive. Further, the compound was called inactive in test [12], in test [13], in test [14], in [15], in [16] and in [17]. Also, in test [18], the call was inactive.
In the case of `O=C1CN(N=Cc2ccc([N+](=O)[O-])o2)C(=O)N1`, the compound was classed as inactive in test [1], in [4], in [5], in test [6], in test [9] and in [11]. In addition, the compound was classed as inactive in test [13], in test [14], in [15] and in test [17]. For the same compound, the AC50 is 71.6 µM (active) in test [2]; 72.5 µM (active) in test [3]; 72 µM (active) in test [7]; 50 µM (active) in test [8]; 33.4 µM (active) in test [10]; 91.3 µM (active) in test [16].
Turning to `OCCNCCO`, the outcome (in test [1]; in test [2]; in test [3]; in [5]; in the test with HGF (gene 3082); in test [8]) was inactive. The compound was called inactive in [9], in [10], in test [11], in test [12], in [13] and in test [14]. For the same compound, the result in [15], in [16], in test [17] and in test [18] was inactive. The figures for the AC50 in [6], in [7] and in test [19] were 50 µM (active), 75 µM (active) and 50 µM (active), respectively.
